Records with an inconclusive call do not appear. Active and inactive are the calls of the source. Unless noted, calls follow the shape of the dose curve; as a rule, active = well fitted curve in the direction sought with a large enough effect; inconclusive = small, poorly fitted or top-dose-only effect, or another doubt; inactive = no such curve, though single readings can be large; an effect the other way counts as inactive or inconclusive.
Assays:
Es-2 = assay: Primary qHTS to identify gynecologic anti-cancer compounds using libraries of approved drugs and bioactive compounds (AID 1345084); conditions: Gynecologic cancer cell panel viability, ATPlite luminescence, 48 h; series mostly up to 57.5 µM; also: nearly all actives have a fitted effect of over 55% in size; also: potency is read from the fitted curve at half-maximal effect
How it was run: (§1)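 In this quantitative HTS, cell killing is estimated from loss of ATP-dependent luciferase light. Cells see five compound concentrations over a 48 h exposure.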

HeLa = assay: as above; conditions: Gynecologic cancer cell panel viability, ATPlite luminescence, 48 h; series mostly up to 57.5 µM
How it was run: as §1

JEG-3 = assay: as above; conditions: Gynecologic cancer cell panel viability, ATPlite luminescence, 48 h; series mostly up to 57.5 µM
How it was run: as §1

OV90 = assay: as above; conditions: Gynecologic cancer cell panel viability, ATPlite luminescence, 48 h; series mostly up to 57.5 µM
How it was run: as §1

PA-1 = assay: as above; conditions: Gynecologic cancer cell panel viability, ATPlite luminescence, 48 h; series mostly up to 57.5 µM
How it was run: as §1

SKOV3 = assay: as above; conditions: Gynecologic cancer cell panel viability, ATPlite luminescence, 48 h; series mostly up to 57.5 µM
How it was run: as §1

Tov-21-G = assay: as above; conditions: Gynecologic cancer cell panel viability, ATPlite luminescence, 48 h; series mostly up to 57.5 µM
How it was run: as §1

Tov112D = assay: as above; conditions: Gynecologic cancer cell panel viability, ATPlite luminescence, 48 h; series mostly up to 57.5 µM
How it was run: as §1

[1] = Drug repurposing screens with cells derived from glioblastoma tumor samples (AID 1345199); conditions: GBM patient neurospheres viability, ATP luminescence, 48 h; also: nearly all actives have a fitted effect of over 40% in size; also: potency is read from the fitted curve at half-maximal effect; as to activity, negative = cell killing: % is scaled to controls: 0 for no effect and ±100 for the full control effect
How it was run: (§2)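 Primary testing used CD133+ neurospheres from four GBM patients, seven concentrations, 48 h exposure and ATP-based viability; confirmation added three slower-growing patient lines.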

astro = assay: as above; conditions: viability, ATP luminescence, 48 h; series mostly up to 45.9 µM
How it was run: as §2

Hek293T = assay: Primary qHTS to identify gynecologic anti-cancer compounds using libraries of approved drugs and bioactive compounds (AID 1345084); conditions: Gynecologic cancer cell panel viability, ATPlite luminescence, 48 h, control line for the selectivity index; series mostly up to 57.5 µM; also: nearly all actives have a fitted effect of over 55% in size; also: potency is read from the fitted curve at half-maximal effect
How it was run: as §1

[2] = molecular target: Nuclear receptor subfamily 1 group I member 2 (Rattus norvegicus) (UniProt Q9R1A7); assay: qHTS assay for small molecule activators of the rat pregnane X receptor (rPXR) signaling pathway (AID 651751; call rule not given here; also: 0% is about no effect); conditions: rPXR reporter cells, luciferase (One-Glo), 24 h
[3] = qHTS assay to identify inhibitors of the type 1 interferon - major histocompatibility complex class I in skeletal muscle: Counter screen cell viability and HiBit confirmation (AID 1347412); conditions: iHSKM muscle cells + IFN-b, HiBiT or CellTiter-Glo, 24 h; Potency: HiBiT; Viability, at 45.9 µM (top of the series); also: potency is read from the fitted curve at half-maximal effect; nearly all actives have a fitted effect of over 60% in size
How it was run: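 Duplicate plates, pinned identically: one read for HiBiT-tagged endogenous HLA-B luminescence, the other for ATP-content viability via CellTiter Glo. Cells were genome-engineered human myoblasts given 4 ng/ml IFN-b; compounds 12-pt, 1:3 from 46 uM final; 24 hr exposure.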

[4] = at 45.9 µM (top of the series), tumour line B
[5] = at 45.9 µM (top of the series), tumour line D
[6] = at 46.1 µM (top of the series), tumour line C
[7] = at 20 µM (top of the series), tumour line C
[8] = at 21.2 µM (top of the series), tumour line B

Sequence of Nuclear receptor subfamily 1 group I member 2 (Rattus norvegicus) (Q9R1A7 whole entry, looked up): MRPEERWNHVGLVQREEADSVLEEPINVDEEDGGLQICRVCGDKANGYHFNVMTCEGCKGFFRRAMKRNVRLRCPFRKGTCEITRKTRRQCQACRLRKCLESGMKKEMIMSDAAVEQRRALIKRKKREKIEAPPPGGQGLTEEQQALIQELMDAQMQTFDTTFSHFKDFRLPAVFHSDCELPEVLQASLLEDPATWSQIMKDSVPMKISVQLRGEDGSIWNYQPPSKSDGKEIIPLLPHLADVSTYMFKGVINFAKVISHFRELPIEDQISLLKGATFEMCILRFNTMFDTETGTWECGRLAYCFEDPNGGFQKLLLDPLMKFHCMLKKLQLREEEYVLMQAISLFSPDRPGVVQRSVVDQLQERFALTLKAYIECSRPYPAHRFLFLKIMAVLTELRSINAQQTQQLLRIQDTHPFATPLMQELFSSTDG

CCC1Nc2cc(Cl)c(S(N)(=O)=O)cc2S(=O)(=O)N1 (configuration not stated)
inactive: Potency (Es-2) | Potency (HeLa) | Potency (JEG-3) | Potency (OV90) | Potency (PA-1) | Potency (SKOV3) | Potency (Tov-21-G) | Potency (Tov112D) | activity, negative = cell killing [1, 4] -19.7% | activity, negative = cell killing [1, 5] 9.79% | activity, negative = cell killing [1, 6] -1.53% | Potency (astro)

CC1(COc2ccc(CC3SC(=O)NC3=O)cc2)CCCCC1 (configuration not stated)
inactive: Potency (Es-2) | Potency (HeLa) | Potency (Hek293T) | Potency (JEG-3) | Potency (PA-1) | Potency (SKOV3) | Potency (Tov-21-G) | Potency (Tov112D) | max response [2] 13.5%

O=C(Nc1ccccc1)OCC(CN1CCCCC1)OC(=O)Nc1ccccc1 (configuration not stated)
active: Potency ([1]; tumour line A) 11200 nM | Potency ([1]; tumour line D) 10000 nM
inactive: Potency (Es-2) | Potency (HeLa) | Potency (JEG-3) | Potency (PA-1) | Potency (Tov-21-G) | Potency (Tov112D) | activity, negative = cell killing [1, 7] -1.96% | Potency (astro)

CCN1/C(=C/C=C/c2sc3ccccc3[n+]2CC)Sc2ccccc21
active: Potency (Es-2) 2510 nM | Potency (HeLa) 891 nM | Potency (Hek293T) 2000 nM | Potency (OV90) 2240 nM | Potency (PA-1) 1410 nM | Potency (SKOV3) 126 nM | Potency (Tov-21-G) 891 nM | Potency (Tov112D) 3160 nM | Potency (astro) 11200 nM

CCN(CC)CCOC(=O)C(Cc1cccc2ccccc12)CC1CCCO1 (configuration not stated)
active: Potency ([1]; tumour line A) 11200 nM
inactive: Potency (Es-2) | Potency (HeLa) | Potency (Hek293T) | Potency (JEG-3) | Potency (PA-1) | Potency (Tov-21-G) | Potency (Tov112D) | activity, negative = cell killing [1, 7] 6.25% | activity, negative = cell killing [1, 8] -13.3% | activity, negative = cell killing ([1]; at 21.2 µM (top of the series), tumour line D) -13.7% | Potency (astro)

O=S(=O)(O)c1ccc(O)cc1
inactive: Potency (Es-2) | Potency (HeLa) | Potency (Hek293T) | Potency (JEG-3) | Potency (PA-1) | Potency (SKOV3) | Potency (Tov-21-G) | Potency (Tov112D) | activity, negative = cell killing [1, 4] -17.6% | activity, negative = cell killing [1, 5] -11% | activity, negative = cell killing [1, 6] -1.85% | Potency (astro)

NS(=O)(=O)c1ccc(Cl)c(S(N)(=O)=O)c1
inactive: Potency (Es-2) | Potency (HeLa) | Potency (Hek293T) | Potency (JEG-3) | Potency (PA-1) | Potency (SKOV3) | Potency (Tov-21-G) | Potency (Tov112D) | activity, negative = cell killing [1, 4] -6.27% | activity, negative = cell killing [1, 5] -11.1% | activity, negative = cell killing ([1]; at 46 µM (top of the series), tumour line A) -23.6% | activity, negative = cell killing [1, 6] 27.6% | Potency (astro)

CCOC(=O)C(C#N)=C(c1ccccc1)c1ccccc1
inactive: Potency (Es-2) | Potency (HeLa) | Potency (Hek293T) | Potency (JEG-3) | Potency (PA-1) | Potency (SKOV3) | Potency (Tov-21-G) | Potency (Tov112D) | activity, negative = cell killing [1, 4] -12.8% | activity, negative = cell killing [1, 5] -4.23% | Potency (astro)
active: Potency ([1]; tumour line A) 11200 nM

O=C(CCCN1CC=C(n2c(=O)[nH]c3ccccc32)CC1)c1ccc(F)cc1
inactive: Potency (Es-2) | Potency (HeLa) | Potency (Hek293T) | Potency (JEG-3) | Potency (Tov-21-G) | Potency (Tov112D) | activity, negative = cell killing [1, 4] -17.1% | activity, negative = cell killing [1, 5] -15% | activity, negative = cell killing [1, 6] -24.6% | Potency (astro)
active: Potency ([1]; tumour line A) 10000 nM

C[N+]1(CC2COC(c3ccccc3)(C3CCCCC3)O2)CCCCC1 (configuration not stated)
inactive: Potency (Es-2) | Potency (HeLa) | Potency (Hek293T) | Potency (JEG-3) | Potency (SKOV3) | Potency (Tov-21-G) | Potency (Tov112D) | Potency (astro)

CCCCc1cc2ccccc2c(OCCN(C)C)n1
inactive: Potency (Es-2) | Potency (HeLa) | Potency (Hek293T) | Potency (JEG-3) | Potency (PA-1) | Potency (Tov-21-G) | Potency (Tov112D) | activity, negative = cell killing [1, 7] -4.36% | activity, negative = cell killing [1, 8] -17.4% | Potency (astro)

Nc1nc(Cl)nc2c1ncn2[C@@H]1O[C@H](CO)[C@@H](O)[C@@H]1F
inactive: Potency (HeLa)
active: Potency (Es-2) 316 nM | Potency (JEG-3) 11200 nM | Potency (OV90) 398 nM | Potency (PA-1) 1260 nM | Potency (Tov112D) 316 nM | Potency (astro) 10000 nM

C[C@H]1O[C@@H](O[C@H]2CC[C@@]3(C)[C@H](CC[C@@H]4[C@@H]3C[C@@H](O)[C@]3(C)[C@@H](C5=CC(=O)OC5)CC[C@]43O)C2)C[C@H](O)[C@@H]1O[C@H]1C[C@H](O)[C@H](O[C@H]2C[C@H](O)[C@H](O[C@@H]3O[C@H](CO)[C@@H](O)[C@H](O)[C@H]3O)[C@@H](C)O2)[C@@H](C)O1
active: Potency (Es-2) 447 nM | Potency (HeLa) 355 nM | Potency (Hek293T) 355 nM | Potency (OV90) 1580 nM | Potency (PA-1) 316 nM | Potency (SKOV3) 282 nM | Potency (Tov-21-G) 316 nM | Potency (Tov112D) 316 nM | Potency (astro) 316 nM | Potency [3] 198 nM

Cc1nc(-c2ccc(Cl)cc2)oc1COC(C)(C)C(=O)O
inactive: Potency (Es-2) | Potency (HeLa) | Potency (Hek293T) | Potency (JEG-3) | Potency (PA-1) | Potency (SKOV3) | Potency (Tov-21-G) | Potency (Tov112D) | activity, negative = cell killing [1, 4] -18.8% | activity, negative = cell killing [1, 5] -2.81% | activity, negative = cell killing [1, 6] -9.1% | Potency (astro)

CCOc1ccccc1OCCN[C@H](C)Cc1ccc(OC)c(S(N)(=O)=O)c1
active: Potency ([1]; tumour line A) 35500 nM
inactive: Potency (Es-2) | Potency (HeLa) | Potency (Hek293T) | Potency (JEG-3) | Potency (PA-1) | Potency (SKOV3) | Potency (Tov-21-G) | Potency (Tov112D) | activity, negative = cell killing [1, 4] -15.7% | activity, negative = cell killing [1, 5] -16.9% | activity, negative = cell killing [1, 6] -16.6% | Potency (astro)

O=C(N/N=C/c1ccc([N+](=O)[O-])o1)c1ccc(O)cc1
active: Potency (Hek293T) 25100 nM | Potency (OV90) 22400 nM | Potency (PA-1) 20000 nM | Potency (SKOV3) 14100 nM
inactive: Potency (HeLa) | Potency (JEG-3) | Potency (astro)
